Compound activity: PubChem BioAssay, National Center for Advancing Translational Sciences (NCATS)
Rows were chosen to be rich in hits. Some 14% of all compounds tested hit in one or more screens of this group.
Lassa entry inh = inhibitors of Lassa virus binding or cell entry. Potency, µM (top dose mostly 37.9 µM), for the others: at the top dose activity change, negative = inhibition, hits mostly inhibitors. Lassa virus pseudotype entry inhibition, cell reporter. 1.2% of 300,000 active; calls by dose curve; tested in HEK293 cells; note: potency is the fitted concentration of half-maximal effect; nearly all actives have a fitted effect of over 50% in size
HCMV inh = blocks human cytomegalovirus replication; AID 1259415; activity change, negative = inhibition, % at 57.5 µM; HFF cells, HCMV-luciferase reporter, 72 h; active compounds read low; 4.5% of 410,000 active; in the data active = activity change below about -60%; inconclusive = no clear call, values can overlap the other calls; inactive = above about -39%
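Human foreskin fibroblasts infected with luciferase-reporter HCMV at MOI 1 PFU/cell, compounds at two doses. Luciferase measured 72 h post infection; normalized to buffer-only basal and Salinomycin (10uM) controls.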
Pf growth 96h = inhibits malaria parasite growth, 96 h; P. falciparum luciferase reporter growth, 96 h; Potency, µM (titrated, usually from 28.7 µM), for inactives: top-dose activity change, negative = inhibition, most hits filed as inhibitors; 6.9% of 320,000 active; note: potency is the fitted concentration of half-maximal effect
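Delayed-death screen, second-generation endpoint: infected erythrocytes, 2% hematocrit, 0.05% parasitemia final; 96 hours at 37 C, 5% CO2; luciferase detection reagent; luminescence decrease equals reduced growth.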
HCV inh = HCV inhibition | Huh7.5.1 HCVcc-Cre infection, luciferase reporter, 44 h | Potency, µM (top dose mostly 41.8 µM), inactives show at the highest dose activity change, negative = inhibition, hits mostly inhibitors | 3.4% of 340,000 active; note: potency is the fitted concentration of half-maximal effect
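Infectious HCVcc-Cre (~0.5 moi) was added to cells just after compound, with cells seeded 4 h earlier at 1,000 per well. Luciferase activity after 44 h culture reported infection; substrate was incubated 15 min at room temperature before reading.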
Pf growth 48h = P. falciparum growth inhibition at 48 hours (one generation); P. falciparum luciferase growth in erythrocytes, 48 h; 5.9% of 310,000 active; Potency, µM (titrated, usually from 28.7 µM), without a hit: top-dose activity change, negative = inhibition, actives largely listed as inhibitors; note: potency is the fitted concentration of half-maximal effect
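Read-out is firefly luciferase luminescence from an integrated reporter in P. falciparum, so falling signal marks reduced parasite growth. Infected erythrocytes were at 2% hematocrit and 0.1% parasitemia (final) in Albumax-supplemented RPMI 1640.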
MARV entry inh = inhibitors of Marburg virus binding or cell entry. Marburg virus pseudotyped entry inhibition, cell reporter. Potency, µM (titrated, usually from 37.8 µM), for inactives: top-dose activity change, negative = inhibition, usual class: inhibitors. 1.8% of 300,000 active. AID 540276; calls by dose curve; tested in HEK293 cells; note: potency is the fitted concentration of half-maximal effect
Numbers without * were called inactive; ? = inconclusive; . = no result shown; [ ] = remark or other dose. Unless noted, calls come from the whole dose curve; as a rule, active = well fitted inhibition curve with a large enough effect; inconclusive = small, poorly fitted or top-dose-only effect, or another doubt; inactive = no such curve, though single readings can be large or run the other way. % is set by controls: 0 for no effect and ±100 for the full control effect.

SMILES	Lassa entry inh	HCMV inh	Pf growth 96h	HCV inh	Pf growth 48h	MARV entry inh
NC(=O)c1c(-c2ccccc2)oc2ccc(O)cc12	-12%	44	.	2%	29%	1%
C/C(N)=C(/C#N)C(=O)COC(=O)c1cc(-c2ccc(Br)cc2)nc2ccccc12	?	8	?	10µM*	4%	?
CCc1ccc(S(=O)(=O)N2c3ccc(C)cc3C3CN(C)CCC32)cc1 (stereo not drawn)	?	?	?	?	10µM*	?
CN(C)CCCN(Cc1ccccc1)C(=S)Nc1cccc(C(F)(F)F)c1	?	-38	?	11µM*	?	?
CCOc1ccc(NC(=O)N2CCOc3ccccc32)cc1	10%[46.1 µM]	54	.	.	.	.
CCS(=O)(=O)c1nc2ccccc2n1CC(=O)Nc1ccccc1C(=O)OC	1%[46.1 µM]	1	.	.	.	2%[46.1 µM]
COc1ccccc1CN1C[C@@H]2C[C@@H](c3[nH]c4ccc(C)cc4c3C)N3CCC[C@@]23C1=O	-26%[46.1 µM]	11	-14%	-14%	7.4µM*	?
CC1(CCc2ccc3c(c2)OCO3)NCCc2c1[nH]c1ccccc21 (stereo not drawn)	.	-87*	?	11µM*	10µM*	.
COc1ccccc1NC(=O)CCn1cnc2ccccc2c1=O	12%[46.1 µM]	28	38%	.	5%	.
CCC12CN3CC(CC)(CN(C1)C3c1cc(Br)ccc1OC)C2=O (stereo not drawn)	15%[46.1 µM]	0	.	.	.	-3%[46.1 µM]
N#CNC(=Nc1ccc(Cl)cc1)Oc1ccccc1	-2%	-21	-7%	2%	-10%	1%[46.1 µM]
Cn1c(=O)c2c(nc(Cc3ccccc3)n2C)n(C)c1=O	-6%[46.1 µM]	-7	-10%	19%	93%	10%[46.1 µM]
COC(=O)c1ccccc1C(=O)N1CCOCCN(C(=O)c2ccccc2C(=O)OC)CCOCC1	-2%	62	23%	29%	9%	18%
COc1ccc(F)cc1C(=O)C1CCCN(Cc2cn(C)c3ccccc23)C1 (stereo not drawn)	?	-27	34%	?	?	15µM*
CSc1sc(C(=O)N2CCCCC2)c(-c2cccs2)c1C#N	-12%	-19	3%	8%	-2%	18%[14.2 µM]
CCCn1c2ccccc2c2cnn(CC(=O)N3CCOCC3)c(=O)c21	.	-21	?	13%	19%	.
O=C(c1ccc(Cl)cc1)N1CCN=C1c1ccccc1	?	-15	364%	-2%	10%	-1%
Cc1cc(Nc2ccc(Cl)cc2)n2cnnc2n1	?	3	.	.	.	0%[46.1 µM]
CNC(=S)N/N=C(\C)c1ccc(C(C)(C)C)cc1	22%	-36	?	?	-9%	?
COc1ccc(-n2nnnc2SCC(=O)Nc2ccccc2N2CCOCC2)cc1	-15%	6	13%	4%	?	?
CCCCn1cnc2c1c(=O)n(CC(=O)c1cc(C)n(C)c1C)c(=O)n2CC(C)C	-11%	-7	12µM*	0%	.	3%[46.1 µM]
Cc1cccc(CSc2ccc(S(=O)(=O)N3CCCC3)cn2)c1	.	7	6.6µM*	?	?	.
COc1ccc(NC(=O)COc2ccccc2Cl)cc1S(=O)(=O)N1CCCCC1	?	?	10µM*	10µM*	12µM*	?
COCCCNC(=O)c1cn(Cc2c(F)cccc2Cl)nn1	13%	-90*	44%	-16%	-10%	-6%[46.1 µM]
CC1(C)CC(=O)C(C=Nc2ccc3[nH]ncc3c2)=C(O)C1	-5%	-30	10µM*	6%	5%	18%
SMILES	Lassa entry inh	HCMV inh	Pf growth 96h	HCV inh	Pf growth 48h	MARV entry inh
COCCN1Cc2cc(C(=O)OC)c3c(c2C1=O)c1cc(OC)ccc1n3S(=O)(=O)c1ccc(C)cc1	.	-32	.	.	.	.
Cc1cc(N=Cc2c(O)n(-c3ccc(C)c(C)c3)c(=O)c3ccccc23)no1	-15%	-64*	?	-12%	?	4%
CC(Oc1cccc(Br)c1)C(=O)NNC(=O)CCNC(=O)c1ccccc1Cl (stereo not drawn)	.	23	20%	2%	4%	.
Cc1nc(C)c(-c2ccc(SCC(=O)Nc3ccccc3F)nn2)s1	-2%[46.1 µM]	67	.	.	.	.
O=C(NCc1ccco1)C12CN(Cc3ccccc3)CC1C(c1ccc([N+](=O)[O-])cc1)=NO2 (stereo not drawn)	.	18	0%	-24%	12µM*	.
CCOc1ccc(-c2cc(C(=O)O)c3ccccc3n2)cc1	12µM*	69	.	-4%	2%	21µM*
Nc1ncnc2c(C3OC(CO)C(O)C3O)scc12 (stereo not drawn)	?	-97*	.	?	.	?
Cc1cc(NC(=O)CSc2nc3ccccc3[nH]2)n(-c2ccccc2)n1	.	47	4.7µM*	-27%	1.9µM*	.
COc1ccc(OC)c(CN2CCN(C(=O)c3cc(S(=O)(=O)Nc4ccccc4OC)ccc3C)CC2)c1	?	-8	3.3µM*	14µM*	?	?
CC(C)CNC(=O)c1cc2nc3c(c(C(F)(F)F)n2n1)CCc1ccccc1-3	1%	-67*	27%	4%	.	9%
FC(F)(F)c1nc2ccccc2nc1N/N=C/c1c(Cl)cccc1Cl	2%	-6	-8%	-1%	9.3µM*	13%
COc1ccc2c(c1)[C@@H](NC(=O)OCc1ccccc1)[C@H](C)[C@@H](c1ccccc1)N2	.	13	.	.	.	.
O=C(CC1CC2CCC1C2)N1CCN(S(=O)(=O)c2ccccc2[N+](=O)[O-])CC1 (stereo not drawn)	.	-40	10µM*	12%	?	.
CCn1c(SCc2nc3ccccc3[nH]2)nnc1-c1ccc(OC)cc1	-3%	-73*	-6%	?	-6%	-11%
O=C(CSc1nc2ccccc2n1Cc1ccccc1)N/N=C/c1ccccc1C(=O)O	.	-36	-13%	10%	?	.
COc1ccccc1NC(=O)c1ccc(-c2ccc(Br)cc2)o1	?	168	3%	8.9µM*	.	-16%
Brc1cc2c(cc1CN1CCN(c3ccccc3)CC1)OCCO2	?	27	12%	3%	6%	?
CCOc1ccc(-c2csc(NC(=O)c3ccc(S(=O)(=O)N4CCc5ccccc5C4)cc3)n2)cc1	6%	-8	-19%	-21%	13%	-3%
c1ccc(-c2nc(-c3cccs3)c(NC3CCCCC3)o2)cc1	.	.	.	.	.	-19%[14.2 µM]
COc1ccccc1NC(=O)CSc1nnc(COc2ccc(Cl)cc2)n1Cc1ccco1	-9%	28	0%	11µM*	?	-16%
COc1cc2c(cc1OC)C(c1ccc(Br)cc1)CC(=O)N2 (stereo not drawn)	.	28	5.2µM*	-15%	8%	.
CCC(C)(C)n1nnnc1C(c1cccnc1)N1CCCc2ccccc21 (stereo not drawn)	6%	-34	-4%	13%	?	-9%
Cc1cc(C)n(S(=O)(=O)/C=C/c2ccccc2)n1	?	-67*	9%[5.75 µM]	?	-21%	5.2µM*
